The entries come from a sample that favours hits as a whole.
Dicer processing: inhibitors of Dicer pre-microRNA processing, primary screen, biochemical, cat-ELCCA, chemiluminescence | 6% of 47,000 active | cat-ELCCA pre-miR-21 Dicer processing; hits give high values | z-score at 25 µM | Endoribonuclease Dicer (Homo sapiens), Q9UPY3; in the data active = z-score above about 3, passing the limit was not always enough;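 note: plate controls were vehicle for no effect and no enzyme for full effect; higher signal means more uncleaved substrate so more Dicer inhibition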
An asterisk follows results filed as active.

SMILES | Dicer processing
c1ccc(-c2noc(-c3cccc4ccccc34)n2)nc1 | 1.29
COc1ccc(Br)cc1C1CC(=O)c2c(ccc3ccccc23)N1 (centres undefined) | 3.31*
CCOC(=O)C(NC(=O)c1ccccc1Cl)(Nc1ccc(C)cn1)C(F)(F)F (centres undefined) | 3.04*
COC(=O)c1ccc(S(=O)(=O)N(Cc2ccccc2)C(C)C)o1 | -1.48
CCCOc1cccc(C2c3c(oc4ccccc4c3=O)C(=O)N2c2ccccn2)c1 (centres undefined) | -5.9
COCCN1C(=O)C(O)=C(C(=O)c2cc3ccccc3o2)C1c1ccc(N(C)C)cc1 (centres undefined) | 1.37
CCCCN(c1nc(C)cc(OC)n1)S(=O)(=O)c1ccc(C)cc1 | 0.7
COc1ccc(C)cc1NC(c1cccnc1)c1ccc2cccnc2c1O (centres undefined) | 2.26
NC(Cc1c[nH]c2cc(F)ccc12)C(=O)O (centres undefined) | -1.09
Cc1nc(N2CCCCC2)ncc1S(=O)(=O)c1ccc(Cl)cc1 | -0.79
COC(=O)C(O)(NC(=O)c1ccccc1Cl)C(F)(F)F (centres undefined) | 3.85*
COc1ccc(C2C(C(=O)OC(C)C)=C(C)NC3=C2C(=O)CC(c2ccccc2)C3)c(OC)c1 (centres undefined) | 0.37
Cc1ccc(-c2cc3nc(C)c(-c4ccccc4)c(N)n3n2)cc1 | 0.66
CC(=O)/C(N=Nc1c(C)nn(C)c1C)=C(\C)O | -0.13
COC(=O)C1=C(C)NC2=C(C(=O)CCC2)C1c1ccc(OC)c(Br)c1 (centres undefined) | -1.03
O=C1c2ccc([N+](=O)[O-])cc2C(=O)N1CNc1cc(C(F)(F)F)cc(C(F)(F)F)c1 | 1.92
COc1cc(S(=O)(=O)Nc2cccnc2)ccc1F | 0.84
NCC(c1ccccc1)c1c[nH]c2ccccc12 (centres undefined) | -0.35
O=C(Nc1ccccc1)Nc1ccc2ncccc2c1 | -0.97
Cc1ccc(S(=O)(=O)Nc2cc([N+](=O)[O-])ccc2C)cc1 | -0.61
Cc1cc(C)c(NC(=S)NCCNCc2ccccc2)c(C)c1 | 1.78
CCOC(CC(=O)NNS(=O)(=O)c1ccc(Cl)cc1)OCC | 0.88
COc1ccc(-c2cc(OC(=O)c3cccs3)c3c(C)oc(C)c3c(=O)c2)cc1 | 4.31*
Clc1ccc(OCCn2c(/C=C/c3ccco3)nc3ccccc32)cc1 | 2.19
Cc1ccc(C2C3=C(CC(C)(C)CC3=O)NC3=C2C(=O)CC(C)(C)C3)cc1 | 4.62*
SMILES | Dicer processing
Nc1cc(=O)n(Cc2ccccc2)c(=O)n1-c1cccc([N+](=O)[O-])c1 | -0.02
COc1ccc(Nc2nc(-c3ccccn3)cs2)cc1 | 6.39*
Cc1ccc(OCCSc2nc3ccccc3n2CCO)cc1 | -0.89
CC1SCC(NC(=O)c2ccccc2Cl)CS1 (centres undefined) | 0.31
CCc1ccc2[nH]c3sc(C)nc3c2c1 | -1.4
CNC(=S)C12CC3CC(CC(C3)C1)C2 | -0.13
COc1ccccc1C1CCN(c2ccc(C3OCCCO3)cc2[N+](=O)[O-])CC1 | 0.03
O=c1cc(CSc2nc3ccccc3s2)[nH]c2[nH]n(-c3ccccc3)c(=O)c12 | 0.06
CSC(=S)NNC(=O)c1ccc(C(F)(F)F)cc1 | 2.35
CC(C)S(=O)(=O)c1csc(NC(=O)Nc2ccccc2Cl)c1 | 1.7
N#Cc1c(NC(=O)c2ccccc2)sc2c1CCCCC2 | 3.22*
O=C(CC1Sc2ccccc2NC1=O)Nc1ccc2c(c1)OCO2 (centres undefined) | 3.88*
CC(=O)Oc1cccc(-c2nc3ccccc3c(=O)o2)c1 | 1.68
COC(=O)c1nn(-c2ccc(F)cc2)ccc1=O | -0.48
Fc1cccc(Cl)c1Cn1nnc(-c2c(Cl)cccc2Cl)n1 | 0.74
Cn1c(SCC(=O)Nc2ccc3[nH]c(=O)[nH]c3c2)nnc1-c1ccccc1 | 0.86
CCOC(=O)c1sc2nc(C)cc(C)c2c1N | -1.24
Cc1ccc(C2CC(=O)NC(SCc3ccccc3)=C2C#N)o1 (centres undefined) | -2.8
COc1cccc(-c2cc(C(F)(F)F)n3nc(N)nc3n2)c1 | 0.15
COCCCn1c(-c2ccc(C(F)(F)F)cc2)n[nH]c1=S | 0.23
COc1ccc(-c2nc3n(n2)C(c2ccc4c(c2)OCO4)C2=C(CC(C)(C)CC2=O)N3)cc1OC (centres undefined) | 3.04*
CC(C)CNC(=O)c1nn2c(C(F)(F)F)cc(-c3cccs3)nc2c1Cl | 0.12
O=C(O)Cn1cnc(-c2ccc(Cl)cc2)c1 | 0.09
Cc1ccc2c(=O)c(C(=O)c3ccccc3Cl)coc2c1 | 3.81*
CCSc1sccc1C1C(C#N)=C(N)N(c2cccnc2)C2=C1C(=O)CC(c1ccccc1)C2 (centres undefined) | 1.74
Cc1nc(C)c(-c2csc(Nc3ccc(C(=O)O)c(O)c3)n2)s1 | 1.29
CCOC(=O)c1c(SC)[nH]c2ccc(Cl)cc2c1=O | -0.22
CCCC(=O)N(c1ccc2oc(=O)sc2c1)S(=O)(=O)c1cc(OC)ccc1OC | 2.63

Source: PubChem BioAssay
